The list is not random: actives were taken first. Their share in the collection is about 3.8%.
esBAF inh – Bmi1 luciferase reporter increase in mESCs, primary screen, esBAF inhibitor project, mouse ES cells, Bmi1 luciferase knock-in, single point | 2% of 350,000 active | reporter increase, % at 12.5 µM | 24 h; 100% = twice the neutral-well signal; in the data active = activation above about 40%; inconclusive = no clear call, values can overlap the other calls;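 also: a rise in the Bmi1 reporter signal indicates esBAF inhibition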
Wnt act – Wnt/beta-catenin pathway activators, primary screen, cell-based, plate reader, single point | Wnt/beta-catenin reporter cell assay, activator | activation, % at 9.35 µM | 1.2% of 300,000 active; in the data active = activation above about 30%, passing the limit was not always enough; inconclusive = no clear call, values can overlap the other calls
HSF1 inh – HSF1 inhibitors in luciferase reporter cells, primary screen, cell-based, NIH3T3, luminescence; activity change, negative = inhibition, % at 7.5 µM (by protocol); 0.77% of 300,000 active; NIH3T3-HGL HSE-luciferase, MG132-induced, luminescence 8 h; active compounds read low;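 active = more than half of replicate wells show activity change below -50%, luminescence cut by over half; inconclusive = some wells, but at most half, below -50%; inactive = no replicate well below -50%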;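 also: luciferase reports HSF-1 transcriptional activity via heat shock element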
MITF act – activators of MITF-driven TRPM1 promoter reporter, primary screen, cell-based, SK-MEL-5, luciferase, single point; SK-MEL-5 TRPM1-promoter luciferase, 24 h; % of positive control, neutral wells = 0; activation, % at 12.5 µM; 0.75% of 300,000 active; AID 588334, 2011;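 active = mean activation of at least 80% with every replicate also reaching 80%; inconclusive = mean reaches 80% but some replicate falls short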
HSF-1 act – HSF-1 activators, primary screen, NIH3T3-HGL cells, MG132 stress, luminescence, single point; NIH3T3-HGL HSF-1 luciferase reporter, 8 h; 100% = twice DMSO control signal; activation, % at 9 µM; 1.7% of 300,000 active;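 active = mean replicate activation of at least 50% with a set share of replicates each reaching 50%; inconclusive = only one of those two conditions met; inactive = mean below 50% and too few replicates reaching it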
Each line names hits and unclear results; the compound was inactive in the other large screens.

O=C(CSc1nc2ccccc2[nH]1)c1ccco1	none (no result: Wnt act)
CN(C)C(CNC(=O)c1cccc(OC(F)F)c1)c1ccco1 (stereo unspecified)	esBAF inh 45
Brc1ccc(-c2nnc(Cc3ccccc3)o2)cc1	HSF-1 act 56 (no result: esBAF inh, MITF act)
COc1ccc(CCNC(=O)c2ccc3c(c2)OCCO3)cc1	none (no result: esBAF inh)
COc1ccccc1C(=O)Nc1ccc2nc3n(c(=O)c2c1)CCCC3	none
COCC(=O)N1C[C@@H](C)[C@@H](OC)CN(C)C(=O)c2cc(NC(=O)c3ccc(F)cc3)ccc2OC[C@@H]1C	none (no result: Wnt act, HSF1 inh, MITF act, HSF-1 act)
C=C1CCC[C@]2(C)C[C@H]3OC(=O)C(CNC(C)CC)[C@H]3CC12 (stereo partly specified)	none
O=C(Nc1nc2ccc([N+](=O)[O-])cc2s1)c1ccco1	Wnt act 52 (no result: esBAF inh, MITF act)
CC(/C=C/c1ccc2c(c1)OCO2)=N/NC(=O)c1ccncc1	HSF1 inh -70.5 (no result: esBAF inh, MITF act)
COc1ccc2cc(CN(Cc3ccco3)C(c3nnnn3C3CCCCC3)C(C)C)c(=O)[nH]c2c1 (stereo unspecified)	HSF-1 act 70 (no result: Wnt act)
O=C(Nc1sc2c(c1C(=O)O)CCCC2)c1ccc(Cl)cc1	esBAF inh inconclusive
N#Cc1ccc(Cl)cc1NC(=O)CNCc1cccs1	HSF-1 act 65
CCc1ccc(NC(=O)C2CCCCC2C(=O)O)cc1 (stereo unspecified)	none (no result: esBAF inh)
Cc1ccccc1OCCCCn1cnc2ccccc21	none (no result: Wnt act, HSF1 inh, MITF act, HSF-1 act)
CCOc1ccc(/C=N/NC(=O)Cn2ccnc2C)cc1	Wnt act 51 (no result: MITF act)
COC(=O)c1c(C)[nH]c(C(=O)OCc2ccc(F)cc2)c1C	esBAF inh 46, MITF act 114 (no result: Wnt act)
O=C(Nc1ccc(F)c(F)c1)c1oc2ccccc2c1NC(=O)C1CCCO1 (stereo unspecified)	none (no result: HSF1 inh, HSF-1 act)
O=C(Nc1ccc(-c2ccc3nncn3n2)cc1)C1CCCC1	Wnt act 44.2
O=C(Nc1nnc(-c2ccccc2)s1)c1ccccc1O	esBAF inh 67
O=C(Nc1ccc2c(c1)CCCN2C(=O)c1ccco1)c1cc([N+](=O)[O-])ccc1Cl	HSF-1 act 74.5
CC(C)(C)[S@](=O)N1Cc2cc(C(=O)NCCN3CCCCC3)nc(-c3cccc(-c4cccc(C#N)c4)c3)c2[C@@H]1CCO	none (no result: Wnt act, HSF1 inh, MITF act, HSF-1 act)
Cc1ccc2cc(CCNC(=O)c3cccs3)c(=O)[nH]c2c1C	esBAF inh 59, HSF-1 act 58 (no result: MITF act)
Nc1nnc(/C=C/c2ccccc2Cl)s1	Wnt act 55, HSF-1 act 70 (no result: esBAF inh, MITF act)
COc1ccc(-c2cc(C(=O)NCc3cccs3)no2)cc1	esBAF inh 42, Wnt act inconclusive, MITF act 92
CC(=O)Nc1cccc(NC(=O)c2ccc(Br)cc2)c1	esBAF inh 42
O=C1/C(=C/c2ccc(O)cc2)CCc2ccc([N+](=O)[O-])cc21	none (no result: esBAF inh)
CNC(=O)/C(C#N)=C/c1ccc(-c2ccc(Cl)cc2)o1	esBAF inh 80, HSF-1 act 73
COc1ccc(/C=C2\Oc3ccccc3C2=O)cc1	none (no result: HSF1 inh, HSF-1 act)
CC1CN(Cc2ccccc2)c2nc3c(c(=O)[nH]c(=O)n3C)n2C1 (stereo unspecified)	Wnt act 34 (no result: esBAF inh)
Cc1ccnc(NC(=O)c2ccc3c(c2)C(=O)N(CC2CCCO2)C3=O)c1 (stereo unspecified)	none (no result: esBAF inh, HSF1 inh, HSF-1 act)
C[C@H](CO)N1C[C@H](C)[C@H](CN(C)Cc2ccccc2)OCCCC[C@H](C)Oc2ccc(NC(=O)CCCN(C)C)cc2C1=O	none (no result: Wnt act, HSF1 inh, MITF act, HSF-1 act)
Cc1cc2nn(-c3ccccc3)nc2cc1NC(=O)c1cccs1	Wnt act 31 (no result: esBAF inh)
O=C(Nc1cccc(O)c1)c1ccc(NC(=O)c2cccs2)cc1	MITF act 103 (no result: esBAF inh)
O=C(Nc1ccc(-c2cn3ccsc3n2)cc1)C1CC1	Wnt act 41.7
O=c1[nH]c(NNC(=S)NCc2ccccc2)nc2c1C1(CCCCC1)Cc1ccccc1-2	none (no result: Wnt act)
Cc1noc(C)c1NC(=O)N(C)C[C@H]1OCCCC[C@@H](C)Oc2ccc(NC(=O)NC(C)C)cc2C(=O)N([C@H](C)CO)C[C@H]1C	none (no result: Wnt act, HSF1 inh, MITF act, HSF-1 act)
O=C(/C=C/c1cccc([N+](=O)[O-])c1)c1ccco1	none
Cc1cc(C(=O)CN2C(=O)NC3(CCCCCC3)C2=O)c(C)n1C	esBAF inh 44 (no result: HSF1 inh, HSF-1 act)
Cc1ccc(Nc2c(-c3ccc(C)o3)nc3cnccn23)cc1	none
C[C@@H]1CCCCO[C@@H](CN(C)S(C)(=O)=O)[C@H](C)CN([C@@H](C)CO)C(=O)c2cc(NS(=O)(=O)c3ccc(Cl)cc3)ccc2O1	none (no result: Wnt act, HSF1 inh, MITF act, HSF-1 act)
C[C@@H]1CCCCO[C@H](CN(C)C(=O)Nc2ccc3c(c2)OCO3)[C@H](C)CN([C@@H](C)CO)C(=O)c2cc(NC(=O)CCCN(C)C)ccc2O1	none (no result: Wnt act, HSF1 inh, MITF act, HSF-1 act)
CCc1cc(Cn2nc(-c3ccccc3C)cc2C(=O)O)on1	none (no result: HSF1 inh, HSF-1 act)
COc1cc(SC)ccc1C(=O)Nc1cccc(C2OCCCO2)c1	esBAF inh 68
O=C1N/C(=N\S(=O)(=O)Cc2ccccc2)S/C1=C/c1cccc([N+](=O)[O-])c1	none
CN(Cc1ccccc1)c1nc2c(c(=O)[nH]c(=O)n2C)n1Cc1ccccc1Cl	HSF-1 act 78
O=C1CCC(=O)N1c1ccc(S(=O)(=O)Nc2cccc([N+](=O)[O-])c2)cc1	none
COc1ccc(NC(=O)c2ccc(OCC3CCCO3)cc2)cc1OC (stereo unspecified)	esBAF inh 51 (no result: HSF1 inh, HSF-1 act)
Cc1noc(C)c1NC(=O)Nc1ccc2c(c1)C(=O)N([C@@H](C)CO)C[C@@H](C)[C@@H](CN(C)S(=O)(=O)c1ccc(F)cc1)O2	none (no result: Wnt act, HSF1 inh, MITF act, HSF-1 act)
O=C1OCCN1CCNCc1cn(-c2ccc(F)cc2)nc1-c1ccccc1Cl	none (no result: esBAF inh)
Cc1cc2c(cc1C)C(=O)CCC2	none (no result: HSF1 inh, MITF act, HSF-1 act)
CC1CCc2c(sc(/N=C/c3ccco3)c2C(N)=O)C1 (stereo unspecified)	Wnt act 45 (no result: esBAF inh, MITF act)
O=C(CSC(=S)N1CCSCC1)c1ccccc1	HSF-1 act 60 (no result: esBAF inh)
C[C@@H]1CCCCO[C@@H](CN(C)C(=O)c2ccccc2)[C@H](C)CN([C@@H](C)CO)C(=O)c2cc(NC(=O)NC3CCCCC3)ccc2O1	none (no result: Wnt act, HSF1 inh, MITF act, HSF-1 act)
CCCCNC1C(CC)C(CCC)C(C#N)(C#N)C1(C#N)C#N (stereo unspecified)	HSF-1 act 118 (no result: Wnt act)
CC(=O)Nc1ccc(-c2cn3c(n2)SCC3)cc1	none
COc1ccc(-c2csc(/C(C#N)=C\c3cccc([N+](=O)[O-])c3)n2)cc1	none (no result: esBAF inh, Wnt act, MITF act)
Cc1c(C(=O)OCC(=O)NCc2ccc3c(c2)OCO3)cccc1[N+](=O)[O-]	HSF-1 act 60 (no result: Wnt act)
CO[C@H]1CN(C)C(=O)c2cc(NC(=O)C3CCCC3)ccc2OC[C@H](C)N(C(=O)CC2CC2)C[C@@H]1C	none (no result: Wnt act, HSF1 inh, MITF act, HSF-1 act)
O=[N+]([O-])c1cc2c(cc1/C=N/Nc1nc(Nc3ccccc3)nc(N3CCCCC3)n1)OCO2	none (no result: MITF act)
Cc1ccc(N2CC(C(=O)Nc3ccc4c(c3)OCCO4)CC2=O)cc1 (stereo unspecified)	Wnt act 30
O=C(Nc1ccc(N2CCOCC2)cc1)c1ccc([N+](=O)[O-])o1	HSF-1 act 146
Cc1cccc(C)c1NC(=O)c1c[nH]c2ccccc12	esBAF inh 49

Screens (PubChem)
